Measurements taken from PubChem BioAssay.
The source made the active and inactive calls.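 How the source made its calls, unless noted: active means visual image review flags a hit and inhibition of aggregation exceeds 20%; inconclusive means visual hit but inhibition at or below 20%; inactive means no hit on visual image review.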

Columns and labels:
[1] = inhibitors of TNFa-induced NFkB p65 translocation, primary screen, imaging, HUVEC, MLSMR starter and 10KST1 sets (AID 438;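 active means inhibition above 20% together with a positive visual image hit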;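 further: compound added about 3h40 before a 20 min TNFalpha stimulation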;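 on inhibition: signal is the nuclear over cytoplasmic p65 intensity ratio per well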); conditions: HUVEC TNFa-induced p65 nuclear translocation; cell count: measured here: nuclei count (cytotoxicity indicator), at 2.08 µM; inhibition: at 2 µM, stronger effect = higher value, 0% TNFa-plus-vehicle, 100% no-TNFa wells
[2] = reduction of polyQ htt aggregates in cells – imaging, exon1htt(103Q)mCFP cells, high-content imaging, primary screen (AID 483); conditions: exon1htt(103Q)mCFP cell line, aggregate imaging, at 2 µM; inhibition of aggregation: stronger effect = higher value; nuclei count: measured here: cell count, toxicity;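 further: compound exposure lasted 3 days before fixation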;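 on nuclei count: percent of the per-plate median nuclei count of sample wells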
[3] = endothelial E-selectin expression blockers – imaging, HUVEC, immunofluorescence, MLSMR starter and 10KST1 sets, primary screen (AID 487;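 active means visually confirmed hit in the image check and inhibition above 20%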;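 on inhibition: signal is fraction of cell area covered by stained E-selectin grains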;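 on nuclei count: 100% = median nuclei count of all wells on the same plate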); conditions: HUVEC TNFalpha-induced E-selectin immunofluorescence imaging, at 2 µM; inhibition: stronger effect = higher value; nuclei count: measured here: cell number, toxicity
[4] = target: Voltage-gated potassium channel subunit beta-2 (Rattus norvegicus) (UniProt P62483); experiment: inhibitors of rat Kvbeta2 reductase activity – biochemical, NADPH fluorescence, primary screen (AID 622;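 active means fluorescence slope higher than the sample average by over 3 SD, cut at about -0.22 in these data, passing the limit was not always enough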;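 further: slope of raw intensity against log time taken from 70 to 1610 s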); conditions: recombinant KvBeta, 4-cyanobenzaldehyde reduction, at 10 µM, stronger effect = higher value
Voltage-gated potassium channel subunit beta-2 (Rattus norvegicus), sequence (P62483 whole entry, looked up): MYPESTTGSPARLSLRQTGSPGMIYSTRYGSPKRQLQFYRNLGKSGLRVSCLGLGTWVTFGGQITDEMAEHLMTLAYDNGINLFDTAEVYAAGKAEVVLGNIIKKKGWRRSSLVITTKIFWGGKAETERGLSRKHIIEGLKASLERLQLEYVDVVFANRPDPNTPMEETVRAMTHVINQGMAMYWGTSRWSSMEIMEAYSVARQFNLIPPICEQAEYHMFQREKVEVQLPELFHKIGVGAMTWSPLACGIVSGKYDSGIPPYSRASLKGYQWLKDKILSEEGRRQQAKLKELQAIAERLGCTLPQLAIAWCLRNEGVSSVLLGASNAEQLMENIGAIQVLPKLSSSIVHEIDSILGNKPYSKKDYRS

[5] = target: Voltage-gated potassium channel subunit beta-2 (Rattus norvegicus) (UniProt P62483); experiment: enhancers of rat Kvbeta2 NADPH turnover – biochemical, NADPH fluorescence, primary screen (AID 623;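 active means NADPH fluorescence slope more negative than the mean of all samples by about 3 SD, 99.7% confidence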;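 further: fluorescence intensity change per second fitted from 20 to 320 s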); conditions: Recombinant KvBeta, NADPH fluorescence decrease slope, 10 min; at 10 µM; stronger effect = lower value
[6] = target: Alpha-2C adrenergic receptor (Homo sapiens) (UniProt P18825); experiment: compounds altering alpha2C-coupled GIRK flux – cell-based, HEK293 alpha2C/GIRK1/2, thallium flux, primary screen (AID 624;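 active means fluorescence slope after compound addition differing from the mean of all screened samples at 99.7% confidence, in either direction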;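 further: slope of fluorescence ratio to pre-addition baseline per second over 15 to 24 s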); conditions: thallium flux BTC fluorescence, at 10 µM, actives lie on both sides
Alpha-2C adrenergic receptor (Homo sapiens), sequence (P18825 whole entry, looked up): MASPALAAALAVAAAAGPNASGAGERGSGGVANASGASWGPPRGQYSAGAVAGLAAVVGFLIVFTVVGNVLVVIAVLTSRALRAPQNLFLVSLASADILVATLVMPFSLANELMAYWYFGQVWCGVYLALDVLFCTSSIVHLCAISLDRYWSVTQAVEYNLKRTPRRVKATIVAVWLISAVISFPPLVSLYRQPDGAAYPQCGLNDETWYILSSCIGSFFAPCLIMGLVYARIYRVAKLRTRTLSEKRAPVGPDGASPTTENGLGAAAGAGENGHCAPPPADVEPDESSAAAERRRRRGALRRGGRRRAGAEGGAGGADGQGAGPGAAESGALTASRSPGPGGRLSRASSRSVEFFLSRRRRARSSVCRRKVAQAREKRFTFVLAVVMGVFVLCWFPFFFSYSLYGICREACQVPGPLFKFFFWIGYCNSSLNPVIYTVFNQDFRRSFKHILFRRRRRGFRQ

[7] = blockers of RIG-like receptor reporter activation – cell-based, Sendai virus stimulus, luciferase, 10K MLSCN set, TLR/RLR signaling modifier project, primary screen (AID 602276;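 active means inhibition at or above 50% at 10 µM; inactive means inhibition below 50%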;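 further: firefly luciferase from ISG56 promoter only with Renilla not read in this screen; 0% = Sendai virus plus DMSO and 100% = medium plus DMSO without virus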); conditions: HEK293 RL24 IRF3 luciferase reporter, at 10 µM, stronger effect = higher value
[8] = TLR3 IRF3 reporter activation blockers – cell-based, poly I:C stimulus, luciferase, 10K MLSCN set, primary screen (AID 602277;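 active means inhibition of the reporter signal at or above 50%; inactive means inhibition below 50%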); conditions: HEK293-TLR3 RL24 IRF3 luciferase reporter, at 10 µM, stronger effect = higher value

Row | Structure (SMILES) | cell count [1] | inhibition [1] | inhibition of aggregation [2] | nuclei count [2] | inhibition [3] | nuclei count [3] | fluorescence slope [4] | NADPH fluorescence slope [5] | slope [6] | inhibition [7] | inhibition [8]
1 | O=C(NCc1ccccn1)c1cccs1 | 254 | 12.5% (inactive) | 2.9% (inactive) | 91.4% | -1.8% (inactive) | 95.7% | -0.479 (inactive) | -5.3e-05 (inactive) | 0.00519 (inactive) | -4.29% (inactive) | 5.52% (inactive)
2 | Cc1cc(NC(=O)CCC(=O)N(c2cccnc2)C(C(=O)NC2CCCC2)c2ccccc2F)no1 (stereo not drawn) | 557 | -9% (inactive) | 11.8% (inactive) | 107% | -19.7% (inactive) | 116% | -0.62 (inactive) | -5.7e-06 (inactive) | 0.00332 (inactive) | -5.41% (inactive) | -11% (inactive)
3 | CC(NC(=O)Nc1ccccc1)C(c1cccs1)N1CCOCC1 (stereo not drawn) | 606 | -0.5% (inactive) | -6.2% (inactive) | 97.6% | -2.9% (inactive) | 111% | -0.6 (inactive) | -9.3e-06 (inactive) | 0.00654 (inactive) | 1.55% (inactive) | 31% (inactive)
4 | CCOC(=O)c1c(NC(=O)COC(=O)c2c(C)noc2C)sc2c1CCC2 | 231 | 7.8% (inactive) | 29.9% (inactive) | 103% | -101% (inactive) | 109% | -0.472 (inactive) | -1.1e-05 (inactive) | 0.0054 (inactive) | 14.6% (inactive) | 21.3% (inactive)
5 | O=c1oc2ccccc2c(O)c1C=NCc1ccccn1 | 452 | 7.6% (inactive) | 2.3% (inactive) | 98.7% | -63.5% (inactive) | 95.8% | -0.509 (inactive) | -4.5e-05 (inactive) | 0.00647 (inactive) | -8.1% (inactive) | 22.7% (inactive)
6 | Cc1cccc(-c2cc3nc4c(c(N5CCOCC5)n3n2)CCCC4)c1 | 621 | -7.5% (inactive) | 1.5% (inactive) | 107% | -74.2% (inactive) | 101% | -0.399 (inactive) | 1e-05 (inactive) | 0.00597 (inactive) | -9.84% (inactive) | 33.5% (inactive)
7 | Cc1noc(C)c1CSc1ccccc1C(=O)N1CCN(c2ccccc2)CC1 | 427 | -1.2% (inactive) | -3.3% (inactive) | 95.9% | 14.6% (inactive) | 105% | -0.482 (inactive) | 1.7e-05 (inactive) | 0.00481 (inactive) | 1.46% (inactive) | 7.95% (inactive)
8 | O=C(Oc1cc2oc(=O)c3c(c2cc1Cl)CCCC3)c1ccco1 | 532 | -14.1% (inactive) | -4.9% (inactive) | 101% | -50.1% (inactive) | 148% | -0.14 (inactive) | -2.3e-05 (inactive) | 0.00588 (inactive) | 4.58% (inactive) | 7.41% (inactive)
9 | CCN(CC)CCn1c(OC)cc(=O)[nH]c1=O | 411 | 5.3% (inactive) | -27.5% (inactive) | 108% | -137% (inactive) | 114% | -0.503 (inactive) | 1.6e-06 (inactive) | 0.00433 (inactive) | 10.7% (inactive) | 18.4% (inactive)
10 | CCn1c(C(=O)N2CCC(C(=O)NCc3ccc4c(c3)OCO4)CC2)cc2sccc21 | 505 | -0.9% (inactive) | -30.3% (inactive) | 75.4% | -65.2% (inactive) | 120% | -0.508 (inactive) | -5.3e-05 (inactive) | 0.00644 (inactive) | 14.9% (inactive) | -2.44% (inactive)
11 | c1ccc(-c2oc3ncnc(NCCN4CCOCC4)c3c2-c2ccccc2)cc1 | 365 | -11.4% (inactive) | -1.8% (inactive) | 102% | -121% (inactive) | 106% | -0.512 (inactive) | -8.4e-05 (inactive) | 0.00536 (inactive) | 13.9% (inactive) | 16% (inactive)
12 | Cc1cc(CN2CCN(CCC#N)CC2)c(O)c(C2(C)CCCCC2)c1 | 527 | -12.3% (inactive) | 5.3% (inactive) | 98.4% | -197% (inactive) | 90.4% | -0.541 (inactive) | 4e-05 (inactive) | 0.00432 (inactive) | -14.9% (inactive) | 4.95% (inactive)
13 | COc1cccc(C(=O)NC2=NCCS2)c1 | 400 | -13.2% (inactive) | 29.5% (inactive) | 71.6% | -56.9% (inactive) | 131% | -0.496 (inactive) | -3.2e-05 (inactive) | 0.00469 (inactive) | -13.2% (inactive) | -61.5% (inactive)
14 | COc1cccc(CNc2nc3nc(C)c(Cl)c(C)n3n2)c1 | 343 | 2.8% (inactive) | -5% (inactive) | 86.4% | 50.1% (inactive) | 83.7% | -0.375 (inactive) | 2.9e-05 (inactive) | 0.00679 (inactive) | -16.5% (inactive) | 98.2% (active)
15 | CCOC(=O)c1ccc(S(=O)(=O)NC2CCCCCCC2)n1C | 583 | -1% (inactive) | 3% (inactive) | 95.7% | -42.2% (inactive) | 123% | -0.614 (inactive) | 5e-06 (inactive) | 0.00591 (inactive) | 17.3% (inactive) | 23.7% (inactive)
16 | CCCN1CCN(CCCNC(=O)Cn2ncc3c4ccccc4n(C)c3c2=O)CC1 | 509 | -3% (inactive) | -2.1% (inactive) | 101% | -61.4% (inactive) | 110% | -0.615 (inactive) | 2.2e-07 (inactive) | 0.00665 (inactive) | -2.18% (inactive) | 34.8% (inactive)
17 | O=C(Nc1cccc2ccccc12)c1cnccn1 | 419 | 11.7% (inactive) | 5.1% (inactive) | 96.9% | -180% (inactive) | 117% | -0.52 (inactive) | -3.3e-05 (inactive) | 0.00645 (inactive) | -180% (inactive) | 99.3% (active)
18 | CCCn1cc(C(CC(=O)O)C(=O)O)c2ccccc21 (stereo not drawn) | 319 | 0.2% (inactive) | 11% (inactive) | 97.5% | -112% (inactive) | 126% | -0.399 (inactive) | -3.1e-05 (inactive) | 0.00576 (inactive) | 13.9% (inactive) | 17.2% (inactive)
19 | CCOc1ccc(N2C(=O)CC(N3CC(C)OC(C)C3)C2=O)cc1 (stereo not drawn) | 578 | -14.1% (inactive) | -12% (inactive) | 104% | 3.9% (inactive) | 128% | -0.357 (inactive) | 5.9e-06 (inactive) | 0.00636 (inactive) | 9.5% (inactive) | 25.7% (inactive)
20 | Cc1nc2sc(C(c3cccs3)N3CC(C)CC(C)C3)c(O)n2n1 (stereo not drawn) | 614 | 3.9% (inactive) | 27.2% (inactive) | 118% | -12.3% (inactive) | 109% | -0.545 (inactive) | 4.4e-06 (inactive) | 0.00614 (inactive) | 11.2% (inactive) | 21.5% (inactive)
21 | COc1ccc(C(C)=O)c(OC(=O)c2ccc(OC)c(OC)c2)c1 | 372 | -0.3% (inactive) | 3.6% (inactive) | 88.8% | -76% (inactive) | 100% | -0.376 (inactive) | 8.8e-06 (inactive) | 0.00658 (inactive) | 13.2% (inactive) | 22.8% (inactive)
22 | c1cncc(-c2nnc3n2N=C(c2cccs2)CS3)c1 | 523 | 4.8% (inactive) | 7.7% (inactive) | 96.4% | -28.3% (inactive) | 107% | -0.331 (inactive) | 5.7e-06 (inactive) | 0.00392 (inactive) | 5.28% (inactive) | 17.3% (inactive)
23 | COC(=O)CC1SCCNC1=O (stereo not drawn) | 308 | 0.8% (inactive) | -7.1% (inactive) | 97.9% | 38.9% (inactive) | 98.8% | -0.552 (inactive) | 2e-05 (inactive) | 0.00463 (inactive) | 0.969% (inactive) | -5.15% (inactive)
24 | CCOc1ccc(NC(=O)CN2C(=O)C3CCCN3C2=O)cc1 (stereo not drawn) | 551 | -13.7% (inactive) | -2.3% (inactive) | 102% | -48.6% (inactive) | 110% | -0.572 (inactive) | 1.4e-05 (inactive) | 0.00647 (inactive) | 3.2% (inactive) | 8.26% (inactive)
25 | Cc1ccc(Cn2nnnc2CN2CCC(O)(c3ccccc3F)CC2)cc1 | 784 | 0.2% (inactive) | 12.3% (inactive) | 96.1% | -57% (inactive) | 122% | -0.498 (inactive) | -5.4e-05 (inactive) | 0.00492 (inactive) | 20.8% (inactive) | 16.6% (inactive)
26 | Nc1nnnn1NCc1cccc(OCc2ccccc2)c1 | 582 | -9.5% (inactive) | 11.2% (inactive) | 64.2% | -2.2% (inactive) | 137% | -0.5 (inactive) | -2.7e-05 (inactive) | 0.00425 (inactive) | 5.03% (inactive) | -6.8% (inactive)
27 | CC(=O)c1cc(F)c(N2CCN(C(=O)Cc3ccccc3)CC2)cc1C | 774 | -3.9% (inactive) | -30.4% (inactive) | 84.3% | -25.8% (inactive) | 110% | -0.493 (inactive) | -6.1e-05 (inactive) | 0.00566 (inactive) | 3.34% (inactive) | 0.856% (inactive)
28 | CCOC(=O)N1CCN(C(=O)CSc2nnc(-c3cccc(Cl)c3)o2)CC1 | 543 | 11.7% (inactive) | -117% (inactive) | 10.5% | -3.2% (inactive) | 96% | -0.494 (inactive) | -0.000158 (inactive) | 0.00621 (inactive) | 0.178% (inactive) | 18.7% (inactive)
